From PubChem
Sfp PPTase inh = qHTS Assay for Inhibitors of Bacillus subtilis Sfp phosphopantetheinyl transferase (PPTase); Potency, µM, for the others: largest response in the series, negative = inhibition, hits mostly inhibitors; 4'-phosphopantetheinyl transferase ffp (Bacillus subtilis), Q9F4F7; Biochemical Sfp PPTase activity, qHTS; 310,000 compounds, 3.5% hits;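 also: the enzyme is Sfp with the accession as filed and its product quenches rhodamine fluorescence; potency is read from the fitted curve at half-maximal effect; 0% = enzyme reaction without inhibitor and -100% = no enzyme wells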
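Reaction rates are the 30-min fluorescence difference (ex 525, em 598 nm) in wells containing 15 nM Sfp, 5 uM rhodamine-CoA and 12.5 uM BHQ-2-YbbR at pH 7.6 with 10 mM MgCl2.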
G9a inh = qHTS Assay for Inhibitors of Histone Lysine Methyltransferase G9a. AID 504332, 2011. 350,000 compounds, 8.8% hits. Histone-lysine N-methyltransferase EHMT2 (Homo sapiens), Q96KQ7. Potency, µM (titrated, usually from 102 µM), for the others: at the highest dose activity, negative = inhibition, actives largely listed as inhibitors. G9a H3K9 monomethylation, AlphaScreen, 2 h; also: potency is read from the fitted curve at half-maximal effect; % is scaled to controls: 0 for no effect and ±100 for the full control effect; nearly all actives have a fitted effect of over 75% in size
Target sequence (Q96KQ7 913-1193 limits assumed): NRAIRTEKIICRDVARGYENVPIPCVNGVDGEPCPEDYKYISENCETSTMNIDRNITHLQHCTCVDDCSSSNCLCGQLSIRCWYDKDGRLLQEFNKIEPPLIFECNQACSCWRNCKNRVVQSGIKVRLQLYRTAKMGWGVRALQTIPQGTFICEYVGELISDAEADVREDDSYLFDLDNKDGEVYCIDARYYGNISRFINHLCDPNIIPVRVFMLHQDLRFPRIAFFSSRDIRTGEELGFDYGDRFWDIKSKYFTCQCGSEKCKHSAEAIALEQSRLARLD
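Step 1: enzyme (final 20 nM) with compound, 15 min RT. Step 2: substrate peptide 500 nM and SAM 20 uM, 2 h RT. Step 3: anti-H3K9me1 antibody and AlphaScreen beads, 10 min, then plate read.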
KDM4E inh = qHTS Assay for Inhibitors of Human Jumonji Domain Containing 2E (JMJD2E). 230,000 compounds, 1.6% hits. AID 2147, 2009. JMJD2E catalytic domain, FDH-coupled NADH fluorescence (FDH is formaldehyde dehydrogenase). Potency, µM (titrated, usually from 57.1 µM), for the others: top-dose activity change, negative = inhibition, most hits filed as inhibitors; active = well fitted inhibition curve with a large enough effect, not every such curve was filed as active; inconclusive = small, poorly fitted or top-dose-only effect, or another doubt; inactive = no such curve, though single readings can be large or run the other way;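 also: potency is read from the fitted curve at half-maximal effect; 0% = wells with enzyme and -100% = buffer wells without enzyme; nearly all actives have a fitted effect of over 50% in size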
Target sequence (B2RXH2 1-337 limits assumed): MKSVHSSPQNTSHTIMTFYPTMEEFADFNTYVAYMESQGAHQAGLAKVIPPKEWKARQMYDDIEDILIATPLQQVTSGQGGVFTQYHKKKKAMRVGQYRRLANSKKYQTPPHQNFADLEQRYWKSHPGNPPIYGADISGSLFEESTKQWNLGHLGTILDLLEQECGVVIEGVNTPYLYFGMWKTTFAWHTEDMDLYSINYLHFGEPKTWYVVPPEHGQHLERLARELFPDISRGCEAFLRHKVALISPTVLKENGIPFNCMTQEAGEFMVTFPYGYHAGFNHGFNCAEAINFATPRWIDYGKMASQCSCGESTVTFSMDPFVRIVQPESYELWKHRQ
miR-21 reporter = qHTS Assay for Modulators of miRNAs and/orActivators of miR-21 | 340,000 tested, under 10 active | AID 2288, 2010 | HeLa miR-21 FLuc reporter, luciferase, 48 h | Potency, µM (highest dose often 38.3 µM), without a hit: at the highest dose activity change, positive = activation, usual class: activators;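 also: % of control where 0% means no effect; miR-21 action dims this reporter so a rising signal means less miR-21 action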
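HeLa cells stably expressing CMV-driven firefly luciferase with a downstream miR-21 binding sequence, endogenously expressing miR-21, were treated with titrations (up to about 40uM final) for 48 hours at 37 degree Celsius. Luciferase luminescence was read after lysis.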
Lamin A splicing = qHTS Assay for Modulators of Lamin A Splicing. HeLa LMNA splicing GFP/RFP minigene ratio, 48 h. Potency, µM (top dose mostly 46.1 µM), for inactives: at the highest dose ratio change, negative = inhibition, usual class: inhibitors. 200,000 compounds, 0.01% hits; active = well fitted inhibition curve with a large enough effect in the signal ratio, with a control signal flat, not every such curve was filed as active; inconclusive = small, poorly fitted or top-dose-only effect, or effect the other way, or a change in a side signal; the % refers to the signal ratio; also: potency is read from the fitted curve at half-maximal effect; % is scaled to controls: 0 for no effect and ±100 for the full control effect
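S3 HeLa stable clones carrying a lamin A-EGFP splicing minigene plus DsRed2 were seeded at 600 cells/well in Opti-MEM with 2% FBS, pin-dosed and incubated 48 h at 37°C. Acumen cytometry (488 nm) gave the GFP/RFP total-intensity ratio.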
ALDH1A1 inh = qHTS Assay for Inhibitors of Aldehyde Dehydrogenase 1 (ALDH1A1). Potency, µM (highest dose often 75.3 µM), for inactives: at the top dose activity, negative = inhibition, hits mostly inhibitors. Aldehyde dehydrogenase 1A1 (Homo sapiens), P00352. 220,000 compounds, 7.3% hits. Purified ALDH1A1, NADH fluorescence, propionaldehyde substrate; active = well fitted inhibition curve with a large enough effect, not every such curve was filed as active; inconclusive = small, poorly fitted or top-dose-only effect, or another doubt; inactive = no such curve, though single readings can be large or run the other way;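 also: potency is read from the fitted curve at half-maximal effect; plate controls were no enzyme wells and a reference inhibitor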
The depositor's hits bear a star; ? = inconclusive; · = no result given; [ ] = another dose, or the depositor's remark. Shown are actives, neighbours in structure and some others; about 13% of the full set was active somewhere. Unless noted, calls follow the shape of the dose curve; as a rule, active = well fitted curve in the direction sought with a large enough effect; inconclusive = small, poorly fitted or top-dose-only effect, or another doubt; inactive = no such curve, though single readings can be large; an effect the other way counts as inactive or inconclusive.

SMILES	Sfp PPTase inh	G9a inh	KDM4E inh	miR-21 reporter	Lamin A splicing	ALDH1A1 inh
O=S(=O)(Nc1nc2ccccc2nc1N1CCN(c2ccccc2)CC1)c1ccc(F)cc1	-9.4%	50.1µM*	-7.5%	-21.5%	?	-7.3%
COc1ccc(S(=O)(=O)Nc2cc(C(=O)NC3CCCCCC3)ccc2N2CCOCC2)cc1	6.9%	?	-13.6%	-25.1%	?	3.55µM*
Cc1ccc(S(=O)(=O)N(Cc2nc(-c3cccc(C)c3)no2)C2CCCCC2)cc1	·	17.9%[59 µM]	·	0.1%	·	·
C#CC(C)(CC)NC(=O)Cn1nnc(-c2ccc(OCc3ccccc3F)cc2)n1 (stereo not drawn)	·	1.2%[59 µM]	·	-2.8%	·	·
O=c1cnc2cnc(Oc3ccccc3)nc2n1Cc1ccc(F)cc1	-0.6%	-2.1%[12.7 µM]	·	·	·	?
Cc1cc(NC(=O)Cn2nc(-c3ccccc3F)ccc2=O)ccc1-n1cnnn1	-3.1%	56.2µM*	-5.9%	2.3%	2.9%	?
O=C(Nc1ccc(Cl)cn1)c1cc(S(=O)(=O)N2CCCCC2)ccc1Cl	3.1%	-16.6%[2.33 µM]	?	0.6%	7.0%	28.2µM*
C(=N\N1CCN(c2ccccn2)CC1)/c1cccc2ccccc12	?	39.8µM*	-0.4%	-17.2%	·	·
CN(Cc1ccc(Cl)s1)C(=O)CCl	3.4%	?	-3.8%	?	1.8%[46 µM]	0.355µM*
Cc1nn(Cc2ccccc2)c2c1C(c1ccc(Cl)cc1)C(C#N)=C(N)O2 (stereo not drawn)	2.1%	?	-3.7%	10.4%	-15.0%	?
CC[n+]1c(/C=C(\C)SC)sc2ccccc21	79.4µM*	79.4µM*	-5.3%	6.0%	-13.0%	5.97µM*
COC(=O)c1ccc(NC(=O)CSc2nccn2Cc2ccc(Cl)cc2)cc1	·	12.6µM*	·	0.6%	-5.9%[46 µM]	·
COC(=O)c1cccc(NC(=O)/C=C/c2ccc([N+](=O)[O-])cc2)c1	-8.4%	1.6%[59 µM]	7.2%	-10.9%	-9.3%	?
OCCCn1c(-c2ccccc2)n[nH]c1=S	-4.7%	7.94µM*	-5.5%	-41.2%	11.1%	1.1%
Cc1cc(C(=O)Nc2sc(C)c(C)c2C#N)no1	-4.8%	?	-4.6%	-23.8%	0.5%	12.6µM*
CCc1ccc(C(=O)c2cn(CC(=O)Nc3cc(F)ccc3F)c3nc(C)ccc3c2=O)cc1	·	6.4%[59 µM]	·	2.6%	·	·
COC(=O)c1ccc(=O)c2nc3/c(=C/O)c(O)cc(=O)c3[nH]c12	?	0.794µM*	8.91µM*	6.6%	·	·
COc1cc(/C=C2/SC(=S)N(Cc3ccccc3)C2=O)ccc1O	-6.8%	44.7µM*	·	-13.4%	·	·
CN1C(=O)Cc2cc(S(=O)(=O)N3CCN(c4ccccc4F)CC3)ccc21	5.3%	-1.7%[59 µM]	·	1.7%	9.0%[46 µM]	·
O=C1OC(c2ccc(F)cc2)=C/C1=C\c1ccc(O)cc1	-17.0%	35.5µM*	·	-18.2%	·	·
O=C(CSc1nnc(-c2ccccc2)c(-c2ccccc2)n1)NCCc1ccccc1	·	?	·	13.8%	11.3%[46 µM]	·
COc1ccc(/C=C2\SC(=S)N(Cc3cccnc3)C2=O)cc1C	-1.5%	11.2µM*	-6.5%	-4.6%	5.0%	-2.5%
CN1C=CC=C/C1=C1\SC(=S)N(C2CCCCC2)C1=O	-17.8%	15.8µM*	-4.1%	-22.0%	2.0%	14.1µM*
CC1CCN(c2cc(N3CCOCC3)c([N+](=O)[O-])cc2F)CC1	-5.7%	14.1µM*	1.1%	-2.0%	?	-40.1%
COc1ccc(-n2c(Cc3cccn3C)nnc2SCC(=O)Nc2ccc(C(C)=O)cc2)cc1	-12.9%	50.1µM*	-20.5%	3.7%	-3.4%	8.91µM*
SMILES	Sfp PPTase inh	G9a inh	KDM4E inh	miR-21 reporter	Lamin A splicing	ALDH1A1 inh
COCCn1nnnc1C(c1ccccc1OC)N1CCN(c2ccccc2F)CC1 (stereo not drawn)	15.0%	?	-5.7%	-5.9%	5.9%	-14.8%
CC(NC(=O)c1ccc(Cl)s1)C1CCCO1 (stereo not drawn)	-13.2%	11.4%[12.7 µM]	5.5%	-4.9%	-12.0%	10.4%
O=C(Cn1cnc2ccccc2c1=O)c1cccs1	11.0%	25.9%	5.4%	-19.4%	11.6%	-4.8%
CCN1CCN(c2oc(/C=C/c3cc(OC)c(OC)c(OC)c3)nc2C#N)CC1	·	-9.9%[59 µM]	·	6.3%	·	·
CSc1ccccc1C(=O)N1CCN(c2ccc(F)cc2)CC1	-2.2%	-14.0%	-6.5%	-9.0%	5.9%	4.8%
CCC(C)(C)c1ccc(OCCCC[n+]2ccccc2)c(C(C)(C)CC)c1	50.1µM*	?	4.6%	?	·	-9.8%
COc1ccc(Br)cc1CN(C)CC(=O)Nc1ccccc1Cl	-5.5%	48.8%	-1.3%	-10.6%	?	-0.5%
CC(C)c1nc2ccc(C(=O)NCCCN3CCN(c4ccccc4)CC3)cc2o1	·	-7.3%[59 µM]	·	?	3.4%[46 µM]	·
Cc1nc(N2CCCC2)c2c(C(=O)Nc3cccc(Cl)c3)c(C)oc2n1	·	-11.1%[59 µM]	·	-4.9%	?	·
O=C(Cc1n[nH]c(=O)c2ccccc12)Nc1cc(Cl)ccc1-n1cncn1	·	-5.7%	·	·	·	·
CCCCOc1ccc(C(=O)NCC(=O)N2CC(C)OC(C)C2)cc1 (stereo not drawn)	·	6.4%	·	·	·	·
CC1CC[C@]2(CO)CC[C@]3(C)C(=CCC4[C@@]5(C)CCC(O)C(C)(C)C5CC[C@@]43C)C2C1C (stereo partly drawn)	2.6%	-12.0%[2.33 µM]	1.1%	·	·	2.7%
COc1ccc2[nH]c(C(=O)O)c(NS(=O)(=O)c3ccc(C)cc3C)c2c1	5.3%	39.8µM*	·	-0.3%	·	·
CCc1ccccc1N1C(=O)c2cccc3c(N4CCOCC4)c([N+](=O)[O-])cc(c23)C1=O	-8.4%	15.8µM*	2.4%	-6.0%	12.9%	?
CCn1c(C(C)NC(=O)c2ccccc2C)n[nH]c1=S (stereo not drawn)	15.0%	·	4.4%	2.6%	?	11.4%
CCOc1cc(N2CCOCC2)c(OCC)cc1NC(=O)c1ccccc1C	3.9%	?	4.2%	-3.0%	1.1%[46 µM]	-10.1%
Cc1cccc(OCC(=O)NC(Cc2c[nH]c3ccccc23)C(=O)O)c1C (stereo not drawn)	50.1µM*	39.8µM*	-8.8%	-0.2%	15.6%[46 µM]	5.5%
Cc1cccc2sc(N(CCCN(C)C)C(=O)c3nc4ccccc4s3)nc12	79.4µM*	10µM*	?	-12.7%	9.2%	?
Cn1c(=O)c2[nH]c(-c3ccccc3)nc2n(C)c1=O	9.1%	7.5%[59 µM]	5.8%	-2.1%	-9.2%	7.1%
NS(=O)(=O)c1ccc(-n2nncc2-c2ccco2)cc1	15.3%	?	·	-3.5%	·	·
O=[N+]([O-])c1cc(/C=N/N2CCCCC2)ccc1Cl	1.0%	44.7µM*	-3.6%	-46.6%	·	-2.5%
